From PubChem BioAssay
Active and inactive are the calls of the source.

What was measured:
[1] = small molecules captured by biotinylated probe aFSTL3 – biochemical, small-molecule microarray, fluorescence 635/667, stem cell growth factor project, primary screen (AID 1064); details: higher = more signal;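 also: measures binding of the biotinylated anti-FSTL3 antibody to printed compounds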
[2] = binders from COS7 lysate, DM2A8 probe, primary screen, torsin A project, cell lysate, small-molecule microarray, fluorescence 635/667 (AID 1065); details: higher = more signal, COS7 lysate expressing mutant human TOR1A
[3] = small molecules captured by biotinylated probe aFGF2 – biochemical, small-molecule microarray, fluorescence 635/667, stem cell growth factor project, primary screen (AID 1067); details: higher = more signal;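 also: measures binding of biotinylated aFGF2 protein to printed compounds on slides; z-score merges feature fluorescence and signal-to-noise across triplicate slides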
[4] = small molecules captured by biotinylated probe aFGF10 – biochemical, small-molecule microarray, fluorescence 635/667, stem cell growth factor project, primary screen (AID 1071); details: higher = more signal;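 also: score merges 667 nm spot intensity and signal to noise from triplicate slides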
[5] = target: Neurogenic locus notch homolog protein 2 (Homo sapiens) (UniProt Q04721); assay: small molecules binding Notch2 protein – biochemical, small-molecule microarray, 635 nm fluorescence, stem cell growth factors, primary screen (AID 1073); details: higher = more signal
[6] = target: Pro-neuregulin-1, membrane-bound isoform (Homo sapiens) (UniProt Q02297); assay: small molecules binding neuregulin-1 protein – biochemical, small-molecule microarray, fluorescence 635/667, psychiatric disease protein project, primary screen (AID 1075); details: NRG1 binding, 635 nm fluorescence, higher = more signal;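 also: score combines 667 nm spot fluorescence with signal to noise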
[7] = tested on: Neuregulin-1 EGF-like domain; assay: small molecules binding NRG1 EGF domain – biochemical, small-molecule microarray, 635 nm fluorescence, primary screen (AID 1081); details: higher = more signal;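 also: binding of the protein to compounds printed on small-molecule microarray slides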
[8] = FRG1 expression reporter modulators in myotubes – cell-based, C2C12 myotubes, firefly/Renilla luciferase, luminescence, FRG1 inhibition for FSHD, primary screen (AID 1084); details: FRG1 promoter luciferase, higher = more signal, called active from +8 up or from −8 down
[9] = small molecules captured by biotinylated probe aFST – biochemical, small-molecule microarray, fluorescence 635/667, stem cell growth factor project, primary screen (AID 1086); details: higher = more signal;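 also: score merges 667 nm fluorescence with signal-to-noise of each printed compound spot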
[10] = binders of probe aHhip on microarray, primary screen, stem cell growth factor project, biochemical, small-molecule microarray, fluorescence 635/667 (AID 1087); details: higher = more signal;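 also: score merges spot fluorescence at 667nm with spot signal to noise ratio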

Pro-neuregulin-1, membrane-bound isoform (Homo sapiens), sequence (Q02297 whole entry, looked up, the tested form may be a part, canonical isoform): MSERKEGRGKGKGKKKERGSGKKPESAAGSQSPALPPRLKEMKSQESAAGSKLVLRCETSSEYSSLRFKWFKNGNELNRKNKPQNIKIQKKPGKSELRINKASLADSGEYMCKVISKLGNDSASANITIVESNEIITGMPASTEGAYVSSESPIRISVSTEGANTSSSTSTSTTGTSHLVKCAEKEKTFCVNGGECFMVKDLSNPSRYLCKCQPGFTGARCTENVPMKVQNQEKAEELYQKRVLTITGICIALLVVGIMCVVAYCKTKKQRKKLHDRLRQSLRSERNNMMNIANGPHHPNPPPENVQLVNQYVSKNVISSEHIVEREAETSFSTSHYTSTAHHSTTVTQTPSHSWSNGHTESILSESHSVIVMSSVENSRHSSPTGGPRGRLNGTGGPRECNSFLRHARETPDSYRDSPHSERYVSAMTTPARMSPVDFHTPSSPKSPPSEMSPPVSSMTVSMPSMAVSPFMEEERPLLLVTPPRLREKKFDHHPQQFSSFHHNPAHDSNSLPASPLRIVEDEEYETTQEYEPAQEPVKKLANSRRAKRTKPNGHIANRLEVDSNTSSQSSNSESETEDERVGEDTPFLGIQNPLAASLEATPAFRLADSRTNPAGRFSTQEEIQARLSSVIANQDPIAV
Neurogenic locus notch homolog protein 2 (Homo sapiens), sequence (Q04721 whole entry, looked up, canonical isoform): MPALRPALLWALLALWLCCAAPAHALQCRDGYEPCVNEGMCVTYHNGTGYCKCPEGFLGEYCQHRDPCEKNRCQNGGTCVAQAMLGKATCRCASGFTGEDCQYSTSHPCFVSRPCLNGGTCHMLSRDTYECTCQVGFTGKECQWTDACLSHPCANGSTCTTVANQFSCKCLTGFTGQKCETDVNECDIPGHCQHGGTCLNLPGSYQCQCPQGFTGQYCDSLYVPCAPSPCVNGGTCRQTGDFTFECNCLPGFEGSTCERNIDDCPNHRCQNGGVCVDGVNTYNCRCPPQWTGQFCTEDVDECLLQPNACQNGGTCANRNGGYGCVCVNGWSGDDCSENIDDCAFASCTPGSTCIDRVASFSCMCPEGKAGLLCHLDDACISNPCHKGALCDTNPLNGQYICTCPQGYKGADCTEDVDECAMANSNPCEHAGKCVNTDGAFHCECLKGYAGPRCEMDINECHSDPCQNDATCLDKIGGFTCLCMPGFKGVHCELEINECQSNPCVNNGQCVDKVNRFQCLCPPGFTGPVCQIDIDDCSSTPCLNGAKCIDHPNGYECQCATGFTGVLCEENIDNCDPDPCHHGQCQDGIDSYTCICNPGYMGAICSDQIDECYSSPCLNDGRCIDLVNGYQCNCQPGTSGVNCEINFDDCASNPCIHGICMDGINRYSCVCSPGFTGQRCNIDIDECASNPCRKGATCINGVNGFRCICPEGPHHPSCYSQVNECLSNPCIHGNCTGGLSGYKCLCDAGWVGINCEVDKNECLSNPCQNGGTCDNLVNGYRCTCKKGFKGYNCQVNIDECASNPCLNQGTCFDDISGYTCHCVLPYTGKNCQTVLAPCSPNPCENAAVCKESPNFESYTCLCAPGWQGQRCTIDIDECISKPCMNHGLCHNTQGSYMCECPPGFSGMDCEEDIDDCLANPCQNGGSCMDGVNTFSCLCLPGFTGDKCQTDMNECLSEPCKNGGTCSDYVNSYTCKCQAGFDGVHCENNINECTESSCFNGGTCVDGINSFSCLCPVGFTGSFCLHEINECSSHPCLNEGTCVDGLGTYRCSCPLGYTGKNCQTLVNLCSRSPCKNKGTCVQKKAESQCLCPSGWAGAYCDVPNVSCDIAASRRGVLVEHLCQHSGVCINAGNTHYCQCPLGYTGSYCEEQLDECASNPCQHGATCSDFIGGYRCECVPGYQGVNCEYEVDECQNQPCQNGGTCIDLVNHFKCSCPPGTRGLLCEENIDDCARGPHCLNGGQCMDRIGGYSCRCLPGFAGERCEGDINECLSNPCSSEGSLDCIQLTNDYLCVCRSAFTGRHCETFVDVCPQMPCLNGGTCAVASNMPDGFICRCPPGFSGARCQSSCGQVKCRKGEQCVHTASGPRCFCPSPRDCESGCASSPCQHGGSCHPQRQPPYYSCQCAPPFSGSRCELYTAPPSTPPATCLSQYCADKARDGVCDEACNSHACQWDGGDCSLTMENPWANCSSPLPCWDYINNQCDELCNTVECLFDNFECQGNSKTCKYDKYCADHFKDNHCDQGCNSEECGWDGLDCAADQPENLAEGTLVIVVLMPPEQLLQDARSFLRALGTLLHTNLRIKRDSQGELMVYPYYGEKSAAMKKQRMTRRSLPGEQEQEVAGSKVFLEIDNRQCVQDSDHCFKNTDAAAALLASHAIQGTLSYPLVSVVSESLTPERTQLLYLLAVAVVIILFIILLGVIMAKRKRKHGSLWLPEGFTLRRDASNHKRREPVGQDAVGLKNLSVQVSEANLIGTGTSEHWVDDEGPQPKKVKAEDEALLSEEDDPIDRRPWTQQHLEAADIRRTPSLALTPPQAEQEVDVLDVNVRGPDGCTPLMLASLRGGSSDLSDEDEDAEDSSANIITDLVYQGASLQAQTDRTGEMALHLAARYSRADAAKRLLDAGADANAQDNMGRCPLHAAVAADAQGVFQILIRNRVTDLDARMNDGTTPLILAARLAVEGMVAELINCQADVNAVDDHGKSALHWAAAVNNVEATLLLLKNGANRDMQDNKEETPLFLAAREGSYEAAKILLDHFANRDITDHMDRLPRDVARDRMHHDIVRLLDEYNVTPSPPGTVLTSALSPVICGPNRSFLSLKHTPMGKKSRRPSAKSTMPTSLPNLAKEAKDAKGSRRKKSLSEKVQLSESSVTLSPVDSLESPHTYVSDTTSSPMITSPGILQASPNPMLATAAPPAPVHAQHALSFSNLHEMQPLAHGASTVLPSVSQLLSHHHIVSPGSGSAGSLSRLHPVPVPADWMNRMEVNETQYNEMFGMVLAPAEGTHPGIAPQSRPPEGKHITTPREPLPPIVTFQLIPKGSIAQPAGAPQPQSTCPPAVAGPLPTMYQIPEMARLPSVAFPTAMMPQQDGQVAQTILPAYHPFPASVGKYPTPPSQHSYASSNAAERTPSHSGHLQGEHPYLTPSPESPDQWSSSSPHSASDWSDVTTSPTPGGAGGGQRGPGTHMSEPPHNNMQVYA

Row | SMILES | composite z-score [1] | composite z-score [2] | composite z-score [3] | composite z-score [4] | composite z-score [5] | composite z-score [6] | composite z-score [7] | z-score [8] | composite z-score [9] | composite z-score [10]
1 | COC(=O)[C@@]1(Cc2ccccc2)[C@H]2c3cc(C(=O)N4CCCC4)n(Cc4ccc(S(C)(=O)=O)cc4)c3C[C@H]2CN1C(=O)c1ccccc1 | 1 | 0.0844 | 0.371 | -0.0015 | 1.68 | 1.66 | 1.31 | 1.45 (inactive) | 1.23 | 0.939
2 | CO[C@H]1O[C@H](CO)[C@@H](OC(=O)Nc2cccc(F)c2)[C@H](OC(=O)Nc2ccccc2)[C@@H]1OC(=O)Nc1ccccc1 | -0.139 | 0.995 | 0.185 | 1.17 | 1.51 | 1.51 | 1.19 | 1.17 (inactive) | 0.7 | -0.137
3 | NCCCCCNC(=O)[C@@H]1C[C@@H]2C(=O)N[C@@H](Cc3ccccc3)C(=O)N2[C@@H]1c1ccc(O)cc1 | 0.266 | 0.0499 | 0.0257 | 0.507 | 1.12 | 1.05 | 1.24 | 0.227 (inactive) | 0.918 | -0.175
4 | CC1(C)[C@@H]2CC(C(O)C3C=CC4C(=O)N(c5ccccc5)C(=O)C4N3Nc3ccc([N+](=O)[O-])cc3)=C[C@H]1C2 (stereo not given in full) | -0.204 | 0.325 | -0.0834 | 0.873 | 1.7 | 1.88 | 1.2 | -1.08 (inactive) | 0.352 | -0.0852
5 | C=C(COC)/C(=C/C[C@H](OC(C)=O)c1ccc(CO)o1)c1cc(C(=O)OC)ccc1OC | -0.113 | 0.183 | -0.129 | 0.779 | -0.925 | 0.0136 | 0.7 | 0.0728 (inactive) | -0.0787 | 0.0749
6 | COC(=O)c1c(CC[C@@H](CO)NC(=O)NCCn2cc(C3(O)CCCC3)nn2)oc(C(C)=O)c1C(=O)OC | -0.465 | 0.24 | 0.127 | 0.173 | -0.119 | 0.718 | 0.685 | -0.598 (inactive) | -0.204 | -0.184
7 | CCCC[C@@H]1C[C@H]1[C@@H](NC(=O)c1cccs1)c1ccc(-c2ccccc2)cc1 | 0.108 | 0.0945 | 0.189 | 0.486 | 0.146 | -0.0051 | 0.411 | -0.621 (inactive) | 0.151 | 0.2
8 | COC(=O)[C@@]1(Cc2ccc(F)cc2)[C@H]2c3cc(C(=O)N(C)C)n(Cc4ccccc4)c3C[C@H]2CN1C(=O)c1ccccc1 | -0.0364 | -0.267 | 0.0103 | 0.314 | 1.58 | 1.32 | 0.337 | 0.403 (inactive) | 1.35 | 2.22
9 | C=CCC(OC(C)=O)[C@@H]1[C@@H](N(Cc2cccc3ccccc23)C(=O)c2ccc(-c3ccccc3)cc2)c2cc(OCCCO)ccc2N1C(=O)c1ccc2ccccc2c1 (stereo not given in full) | -0.484 | 0.306 | -0.0647 | -0.0203 | 0.104 | 0.148 | 0.0031 | -0.0039 (inactive) | 0.131 | 0.0722
10 | C=CCNC(=O)[C@@H]1[C@H]2C(=O)O[C@H](c3ccccc3)[C@H](c3ccccc3)N2[C@H](c2ccc(O)cc2)[C@@]12C(=O)Nc1ccc(C#CCNC(N)=O)cc12 | 0.0358 | 0.135 | -0.114 | -0.172 | -0.383 | 0.623 | -0.0033 | 1.57 (inactive) | -0.633 | -0.226
11 | C=CCN1C(=O)[C@@]2(CC=C)N=C(c3ccc(OCCCO)cc3)O[C@H]2c2ccccc21 | 0.529 | 0.194 | 0.0606 | -0.0534 | 1.38 | 1.3 | 1.37 | -2.47 (inactive) | 0.835 | -0.318
12 | C[C@H]1C2[C@H](Cc3ccccc3)NC(=O)[C@]23C(=O)N[C@H](Cc2ccccc2)C(=O)N2CCC[C@H]2C(=O)NC/C=C\C/C=C/C3[C@@H]2O[C@]12C (stereo not given in full) | -0.4 | -0.217 | -0.0439 | 0.293 | 0.451 | 0.455 | -0.473 | 1.59 (inactive) | 0.0114 | -0.236
13 | O=C(c1ccccc1)N1C(=O)[C@@]2(Cc3ccccc31)N=C(c1ccc(OCCCO)cc1)O[C@H]2c1ccccc1 | 0.77 | 0.686 | 0.15 | 0.663 | 1.17 | 1.57 | 1.39 | -2.91 (inactive) | 1.01 | 0.364
